In paper PMC7862700, “An all-to-all approach to the identification of sequence-specific readers for epigenetic DNA modifications on cytosine”:

What was measured:
Experiment in all cases: DAPPL (digital affinity profiling via proximity ligation, sequencing); 10 mM Tris-HCl pH 7.5, 50 mM NaCl, 1 mM DTT, 4% glycerol, room temperature, 30 min; GST-TFs on glutathione beads, 16-mer random dsDNA library, 0.1% formaldehyde crosslink after washing; high values mean tight binding
FLI1 = biological target: T1, FLI1 (Homo sapiens, UniProt Q01543 1-452); conditions: protein: recombinant; tags: N-terminal GST; dsDNA, one strand shown
T1 sequence: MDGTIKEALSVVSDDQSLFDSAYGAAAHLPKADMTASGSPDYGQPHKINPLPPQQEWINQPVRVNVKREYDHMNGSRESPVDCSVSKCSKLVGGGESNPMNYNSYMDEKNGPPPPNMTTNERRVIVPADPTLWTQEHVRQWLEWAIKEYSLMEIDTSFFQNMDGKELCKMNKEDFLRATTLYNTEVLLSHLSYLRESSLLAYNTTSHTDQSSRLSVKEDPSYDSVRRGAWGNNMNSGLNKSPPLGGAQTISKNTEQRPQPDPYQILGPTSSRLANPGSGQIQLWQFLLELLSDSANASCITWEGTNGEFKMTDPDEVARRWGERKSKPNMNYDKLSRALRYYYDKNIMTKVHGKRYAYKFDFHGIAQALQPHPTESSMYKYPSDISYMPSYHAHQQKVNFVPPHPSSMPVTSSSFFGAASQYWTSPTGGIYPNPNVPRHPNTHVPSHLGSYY
Summary of the method: (§1)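 Sequencing on an Illumina NextSeq500 followed washing, crosslinking with 0.1% formaldehyde, proximity ligation (BsaI/T4 ligase, 1 h, 37 °C) and PCR amplification of pools that had been incubated for 30 min at room temperature with 200 nmole of a random double-stranded 16-mer DNA library in Tris/NaCl/DTT/glycerol buffer. Each pool held DNA-barcoded human transcription factors, expressed in yeast as GST fusions and captured on glutathione beads, plus a tag-only sample. Binding signal is a hexamer's read frequency for a factor divided by its frequency in the tag-only sample.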

ELK1 = biological target: T2, ELK1 (Homo sapiens, UniProt P19419 1-428); conditions: protein: recombinant; tags: N-terminal GST; dsDNA, one strand shown
T2 sequence: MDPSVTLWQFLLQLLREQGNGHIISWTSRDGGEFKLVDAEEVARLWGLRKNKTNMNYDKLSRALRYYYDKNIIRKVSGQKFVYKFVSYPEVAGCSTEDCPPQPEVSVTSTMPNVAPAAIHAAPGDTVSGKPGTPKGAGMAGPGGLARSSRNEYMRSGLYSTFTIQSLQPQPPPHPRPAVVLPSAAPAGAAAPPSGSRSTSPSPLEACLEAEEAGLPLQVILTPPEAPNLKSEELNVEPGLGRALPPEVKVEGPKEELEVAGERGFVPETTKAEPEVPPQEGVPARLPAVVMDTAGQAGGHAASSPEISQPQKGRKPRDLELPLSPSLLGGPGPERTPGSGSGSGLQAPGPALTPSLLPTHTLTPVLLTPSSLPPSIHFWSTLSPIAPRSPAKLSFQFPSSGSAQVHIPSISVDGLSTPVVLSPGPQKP
Summary of the method: as §1

GABPA = biological target: T3, GABPA (Homo sapiens, UniProt Q06546 1-454); conditions: protein: recombinant; tags: N-terminal GST; dsDNA, one strand shown
T3 sequence: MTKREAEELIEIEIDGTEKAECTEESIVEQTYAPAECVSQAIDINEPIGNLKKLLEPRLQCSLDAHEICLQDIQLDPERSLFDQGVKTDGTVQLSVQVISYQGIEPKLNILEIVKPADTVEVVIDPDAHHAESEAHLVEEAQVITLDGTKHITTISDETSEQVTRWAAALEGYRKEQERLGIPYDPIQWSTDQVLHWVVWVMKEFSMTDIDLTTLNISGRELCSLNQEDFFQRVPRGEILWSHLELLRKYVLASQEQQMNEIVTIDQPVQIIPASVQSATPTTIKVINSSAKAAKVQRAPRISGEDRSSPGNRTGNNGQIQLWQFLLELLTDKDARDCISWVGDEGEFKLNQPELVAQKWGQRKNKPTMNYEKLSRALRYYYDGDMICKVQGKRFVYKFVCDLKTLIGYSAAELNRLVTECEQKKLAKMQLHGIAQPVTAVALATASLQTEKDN
Summary of the method: as §1

ERG = biological target: T4, ERG (Homo sapiens, UniProt P11308 1-479); conditions: protein: recombinant; tags: N-terminal GST; dsDNA, one strand shown
T4 sequence: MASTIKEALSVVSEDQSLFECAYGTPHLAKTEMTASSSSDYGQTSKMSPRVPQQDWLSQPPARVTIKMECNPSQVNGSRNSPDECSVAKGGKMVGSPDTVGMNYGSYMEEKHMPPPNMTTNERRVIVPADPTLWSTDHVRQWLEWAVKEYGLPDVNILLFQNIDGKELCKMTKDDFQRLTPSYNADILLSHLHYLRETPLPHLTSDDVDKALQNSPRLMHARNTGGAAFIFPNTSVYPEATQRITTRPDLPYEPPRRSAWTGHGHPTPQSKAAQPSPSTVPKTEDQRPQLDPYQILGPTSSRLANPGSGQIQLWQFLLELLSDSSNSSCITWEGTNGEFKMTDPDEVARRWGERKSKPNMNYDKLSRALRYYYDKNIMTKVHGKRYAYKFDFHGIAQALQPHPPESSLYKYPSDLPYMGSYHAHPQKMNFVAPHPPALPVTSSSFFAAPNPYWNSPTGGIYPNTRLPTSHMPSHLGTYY
Summary of the method: as §1

ELF1 = ELF1 (Homo sapiens, UniProt P32519 1-619); conditions: protein: recombinant; tags: N-terminal GST; dsDNA, one strand shown
Chain of ELF1 (P32519 whole entry): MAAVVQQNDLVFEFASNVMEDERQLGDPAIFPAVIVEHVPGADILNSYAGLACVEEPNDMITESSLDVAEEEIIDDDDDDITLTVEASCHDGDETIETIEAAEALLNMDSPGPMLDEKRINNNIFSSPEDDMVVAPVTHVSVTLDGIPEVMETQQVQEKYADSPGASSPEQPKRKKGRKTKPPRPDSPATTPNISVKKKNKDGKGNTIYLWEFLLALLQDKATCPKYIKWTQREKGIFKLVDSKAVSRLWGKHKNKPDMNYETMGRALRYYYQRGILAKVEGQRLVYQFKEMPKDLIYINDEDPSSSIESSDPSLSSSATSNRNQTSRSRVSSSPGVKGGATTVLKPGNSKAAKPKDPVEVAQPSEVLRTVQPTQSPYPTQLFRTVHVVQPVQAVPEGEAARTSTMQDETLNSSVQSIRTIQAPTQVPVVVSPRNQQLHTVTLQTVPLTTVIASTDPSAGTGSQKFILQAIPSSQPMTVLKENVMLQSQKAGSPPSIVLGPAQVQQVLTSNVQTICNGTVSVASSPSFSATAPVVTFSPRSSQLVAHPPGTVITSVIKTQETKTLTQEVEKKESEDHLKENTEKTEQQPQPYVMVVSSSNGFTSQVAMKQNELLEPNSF
Summary of the method: as §1

EHF = biological target: T5, EHF (Homo sapiens, UniProt Q9NZC4 1-300); conditions: protein: recombinant; tags: N-terminal GST; dsDNA, one strand shown
T5 sequence: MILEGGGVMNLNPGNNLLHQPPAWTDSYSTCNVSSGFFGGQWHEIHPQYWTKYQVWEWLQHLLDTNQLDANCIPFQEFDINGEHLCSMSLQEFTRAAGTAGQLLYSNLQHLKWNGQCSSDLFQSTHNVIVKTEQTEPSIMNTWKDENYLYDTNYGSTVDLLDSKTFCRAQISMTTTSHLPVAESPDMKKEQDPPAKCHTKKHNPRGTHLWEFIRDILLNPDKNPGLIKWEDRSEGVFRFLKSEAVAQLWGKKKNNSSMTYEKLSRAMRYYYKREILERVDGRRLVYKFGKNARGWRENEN
Summary of the method: as §1

SPI1 = SPI1 (Homo sapiens, UniProt P17947 1-270); conditions: protein: recombinant; tags: N-terminal GST; dsDNA, one strand shown
Summary of the method: as §1

SPIB = SPIB (Homo sapiens, UniProt Q01892 1-262); conditions: protein: recombinant; tags: N-terminal GST; dsDNA, one strand shown
Chain of SPIB (Q01892 whole entry): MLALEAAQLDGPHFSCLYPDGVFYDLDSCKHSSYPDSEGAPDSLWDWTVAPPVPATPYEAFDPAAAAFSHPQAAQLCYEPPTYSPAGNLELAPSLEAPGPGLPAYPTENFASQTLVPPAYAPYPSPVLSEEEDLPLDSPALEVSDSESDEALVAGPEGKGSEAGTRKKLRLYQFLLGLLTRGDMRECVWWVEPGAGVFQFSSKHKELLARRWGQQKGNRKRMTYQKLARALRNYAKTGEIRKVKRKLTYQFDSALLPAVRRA
Summary of the method: as §1

ELK3 = biological target: T6, ELK3 (Homo sapiens, UniProt P41970 1-407); conditions: protein: recombinant; tags: N-terminal GST; dsDNA, one strand shown
T6 sequence: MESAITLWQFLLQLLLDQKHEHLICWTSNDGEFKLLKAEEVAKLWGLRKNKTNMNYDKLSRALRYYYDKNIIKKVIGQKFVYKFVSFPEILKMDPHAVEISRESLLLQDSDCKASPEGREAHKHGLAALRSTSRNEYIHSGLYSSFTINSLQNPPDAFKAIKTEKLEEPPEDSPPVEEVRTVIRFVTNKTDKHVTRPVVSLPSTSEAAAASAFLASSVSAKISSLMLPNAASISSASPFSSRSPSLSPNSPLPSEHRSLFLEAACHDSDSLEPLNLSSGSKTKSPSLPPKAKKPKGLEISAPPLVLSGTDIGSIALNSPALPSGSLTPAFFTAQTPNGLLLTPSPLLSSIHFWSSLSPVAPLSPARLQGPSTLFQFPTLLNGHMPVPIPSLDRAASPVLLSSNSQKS
Summary of the method: as §1

FEV = biological target: T7, FEV (Homo sapiens, UniProt Q99581 1-238); conditions: protein: recombinant; tags: N-terminal GST; dsDNA, one strand shown
T7 sequence: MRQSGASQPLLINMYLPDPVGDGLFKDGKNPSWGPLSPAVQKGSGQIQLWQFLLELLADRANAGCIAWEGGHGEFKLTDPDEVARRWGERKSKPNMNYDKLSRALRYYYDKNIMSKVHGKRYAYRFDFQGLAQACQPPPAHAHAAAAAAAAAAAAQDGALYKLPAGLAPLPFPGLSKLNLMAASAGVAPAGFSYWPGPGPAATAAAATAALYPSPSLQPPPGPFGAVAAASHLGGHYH
Summary of the method: as §1

ETV5 = ETV5 (Homo sapiens, UniProt P41161 1-510); conditions: protein: recombinant; tags: N-terminal GST; dsDNA, one strand shown
Chain of ETV5 (P41161 whole entry): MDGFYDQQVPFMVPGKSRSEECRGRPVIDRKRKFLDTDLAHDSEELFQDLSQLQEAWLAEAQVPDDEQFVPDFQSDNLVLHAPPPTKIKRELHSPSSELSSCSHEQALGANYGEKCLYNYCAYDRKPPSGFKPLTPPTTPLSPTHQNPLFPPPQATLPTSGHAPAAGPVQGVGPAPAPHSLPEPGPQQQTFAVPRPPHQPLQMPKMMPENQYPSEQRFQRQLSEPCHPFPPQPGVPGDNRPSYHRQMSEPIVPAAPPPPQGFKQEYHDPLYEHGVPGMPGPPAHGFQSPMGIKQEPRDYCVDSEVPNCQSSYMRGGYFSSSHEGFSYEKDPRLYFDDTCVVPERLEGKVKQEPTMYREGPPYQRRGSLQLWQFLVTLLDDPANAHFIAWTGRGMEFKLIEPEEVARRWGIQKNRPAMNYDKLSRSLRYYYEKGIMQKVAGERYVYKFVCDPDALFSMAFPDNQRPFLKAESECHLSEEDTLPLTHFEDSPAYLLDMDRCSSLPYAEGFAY
Summary of the method: as §1

HSF1 = HSF1 (Homo sapiens, UniProt Q00613 1-529); conditions: protein: recombinant; tags: N-terminal GST; chain copies: 3; dsDNA, one strand shown
Chain of HSF1 (Q00613 whole entry): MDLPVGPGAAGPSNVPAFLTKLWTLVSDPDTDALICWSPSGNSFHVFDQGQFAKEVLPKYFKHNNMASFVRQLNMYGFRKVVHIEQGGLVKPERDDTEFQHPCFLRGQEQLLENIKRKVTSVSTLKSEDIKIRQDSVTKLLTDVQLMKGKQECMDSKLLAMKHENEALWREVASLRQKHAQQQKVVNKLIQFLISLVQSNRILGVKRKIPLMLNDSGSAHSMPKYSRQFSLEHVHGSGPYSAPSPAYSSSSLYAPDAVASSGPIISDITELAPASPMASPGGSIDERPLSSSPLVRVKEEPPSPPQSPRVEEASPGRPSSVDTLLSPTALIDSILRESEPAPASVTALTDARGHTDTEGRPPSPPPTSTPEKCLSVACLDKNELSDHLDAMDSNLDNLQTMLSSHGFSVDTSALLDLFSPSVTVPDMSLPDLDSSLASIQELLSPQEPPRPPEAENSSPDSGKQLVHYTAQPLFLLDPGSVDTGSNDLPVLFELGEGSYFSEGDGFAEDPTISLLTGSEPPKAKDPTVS
Summary of the method: as §1

SPIC = biological target: T8, SPIC (Homo sapiens, UniProt Q8N5J4 1-248); conditions: protein: recombinant; tags: N-terminal GST; dsDNA, one strand shown
T8 sequence: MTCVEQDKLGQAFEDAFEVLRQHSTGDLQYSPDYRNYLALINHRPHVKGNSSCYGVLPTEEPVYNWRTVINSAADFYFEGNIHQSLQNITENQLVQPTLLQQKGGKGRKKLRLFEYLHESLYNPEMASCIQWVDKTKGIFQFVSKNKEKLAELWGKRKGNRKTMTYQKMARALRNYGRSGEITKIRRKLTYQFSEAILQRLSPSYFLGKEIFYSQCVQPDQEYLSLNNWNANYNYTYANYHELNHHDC
Summary of the method: as §1

ELF4 = ELF4 (Homo sapiens, UniProt Q99607 1-663); conditions: protein: recombinant; tags: N-terminal GST; dsDNA, one strand shown
Chain of ELF4 (Q99607 whole entry): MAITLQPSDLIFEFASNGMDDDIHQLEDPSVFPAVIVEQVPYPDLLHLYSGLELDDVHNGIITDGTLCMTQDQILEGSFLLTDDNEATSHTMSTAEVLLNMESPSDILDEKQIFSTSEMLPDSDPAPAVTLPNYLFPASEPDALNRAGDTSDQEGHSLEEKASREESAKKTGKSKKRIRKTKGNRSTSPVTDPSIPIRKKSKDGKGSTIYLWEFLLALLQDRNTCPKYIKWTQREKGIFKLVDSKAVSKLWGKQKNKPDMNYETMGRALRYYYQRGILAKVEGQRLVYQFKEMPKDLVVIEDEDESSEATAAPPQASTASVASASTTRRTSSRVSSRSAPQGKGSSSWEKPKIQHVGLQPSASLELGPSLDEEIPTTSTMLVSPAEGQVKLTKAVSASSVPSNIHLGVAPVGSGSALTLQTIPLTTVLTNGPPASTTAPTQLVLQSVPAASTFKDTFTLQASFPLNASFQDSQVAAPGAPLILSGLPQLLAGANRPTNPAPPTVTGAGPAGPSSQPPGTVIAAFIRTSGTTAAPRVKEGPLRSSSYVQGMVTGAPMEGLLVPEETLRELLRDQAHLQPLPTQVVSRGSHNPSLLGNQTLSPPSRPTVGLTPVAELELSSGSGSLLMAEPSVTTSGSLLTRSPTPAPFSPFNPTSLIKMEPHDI
Summary of the method: as §1

ELK4 = biological target: T9, ELK4 (Homo sapiens, UniProt P28324-2 1-405); conditions: protein: recombinant; tags: N-terminal GST; dsDNA, one strand shown
T9 sequence: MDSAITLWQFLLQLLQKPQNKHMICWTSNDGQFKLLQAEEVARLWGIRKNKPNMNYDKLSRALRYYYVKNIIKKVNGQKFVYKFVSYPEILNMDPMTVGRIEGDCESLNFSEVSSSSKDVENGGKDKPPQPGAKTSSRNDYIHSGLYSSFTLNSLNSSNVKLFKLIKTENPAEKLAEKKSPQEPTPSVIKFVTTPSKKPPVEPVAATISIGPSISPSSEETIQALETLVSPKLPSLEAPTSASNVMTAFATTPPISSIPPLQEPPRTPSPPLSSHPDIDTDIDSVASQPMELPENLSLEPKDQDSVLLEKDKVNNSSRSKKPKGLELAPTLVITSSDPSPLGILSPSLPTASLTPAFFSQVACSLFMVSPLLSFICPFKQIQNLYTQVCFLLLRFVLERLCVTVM
Summary of the method: as §1

ETV2 = biological target: T10, ETV2 (Homo sapiens, UniProt O00321 1-342); conditions: protein: recombinant; tags: N-terminal GST; dsDNA, one strand shown
T10 sequence: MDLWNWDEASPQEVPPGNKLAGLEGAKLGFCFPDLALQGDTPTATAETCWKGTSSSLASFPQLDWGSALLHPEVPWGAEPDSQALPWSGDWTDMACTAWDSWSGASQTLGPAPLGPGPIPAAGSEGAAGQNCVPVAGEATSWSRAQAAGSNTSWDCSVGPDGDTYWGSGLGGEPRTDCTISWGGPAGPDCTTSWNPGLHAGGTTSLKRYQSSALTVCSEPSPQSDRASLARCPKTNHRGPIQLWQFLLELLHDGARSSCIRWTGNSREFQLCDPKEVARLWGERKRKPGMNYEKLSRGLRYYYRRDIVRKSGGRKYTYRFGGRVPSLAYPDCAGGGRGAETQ
Summary of the method: as §1

ELF3 = biological target: T11, ELF3 (Homo sapiens, UniProt P78545 1-371); conditions: protein: recombinant; tags: N-terminal GST; dsDNA, one strand shown
T11 sequence: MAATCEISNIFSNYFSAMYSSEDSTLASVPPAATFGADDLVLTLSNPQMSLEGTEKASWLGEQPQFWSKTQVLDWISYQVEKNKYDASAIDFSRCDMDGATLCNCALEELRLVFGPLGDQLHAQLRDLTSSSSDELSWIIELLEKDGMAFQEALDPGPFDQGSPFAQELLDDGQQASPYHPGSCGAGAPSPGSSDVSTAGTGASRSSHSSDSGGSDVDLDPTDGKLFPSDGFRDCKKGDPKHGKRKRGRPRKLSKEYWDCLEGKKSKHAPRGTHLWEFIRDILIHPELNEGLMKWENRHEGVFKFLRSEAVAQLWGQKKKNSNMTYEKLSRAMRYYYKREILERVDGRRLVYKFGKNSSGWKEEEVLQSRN
Summary of the method: as §1

CRX = CRX (Homo sapiens, UniProt O43186 1-299); conditions: protein: recombinant; tags: N-terminal GST; dsDNA, one strand shown
Chain of CRX (O43186 whole entry): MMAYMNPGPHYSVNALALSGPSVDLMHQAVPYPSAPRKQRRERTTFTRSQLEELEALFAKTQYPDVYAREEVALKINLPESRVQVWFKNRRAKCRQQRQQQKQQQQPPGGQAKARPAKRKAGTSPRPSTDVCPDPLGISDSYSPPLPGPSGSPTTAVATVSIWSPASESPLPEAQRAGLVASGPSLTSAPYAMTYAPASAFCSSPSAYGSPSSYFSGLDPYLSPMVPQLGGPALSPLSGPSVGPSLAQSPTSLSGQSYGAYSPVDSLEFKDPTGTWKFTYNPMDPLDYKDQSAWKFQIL
Summary of the method: as §1

ETV1 = ETV1 (Homo sapiens, UniProt P50549 1-477); conditions: protein: recombinant; tags: N-terminal GST; dsDNA, one strand shown
Chain of ETV1 (P50549 whole entry): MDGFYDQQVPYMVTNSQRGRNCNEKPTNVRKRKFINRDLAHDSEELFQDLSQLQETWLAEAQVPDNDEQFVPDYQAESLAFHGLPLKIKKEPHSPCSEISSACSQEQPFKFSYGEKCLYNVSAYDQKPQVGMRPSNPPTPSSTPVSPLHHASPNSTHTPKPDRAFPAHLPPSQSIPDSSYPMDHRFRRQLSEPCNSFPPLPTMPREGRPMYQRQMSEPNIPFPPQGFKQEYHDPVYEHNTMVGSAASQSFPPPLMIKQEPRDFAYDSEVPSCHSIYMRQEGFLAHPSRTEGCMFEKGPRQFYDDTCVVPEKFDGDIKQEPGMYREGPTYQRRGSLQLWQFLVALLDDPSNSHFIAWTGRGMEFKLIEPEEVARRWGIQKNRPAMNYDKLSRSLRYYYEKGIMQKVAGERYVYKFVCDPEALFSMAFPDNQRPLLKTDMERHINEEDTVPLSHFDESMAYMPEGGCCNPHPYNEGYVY
Summary of the method: as §1

ATATCT
binding signal (FLI1): 1.25 fold enrichment (6-mer frequency, TF over GST control) | binding signal (ELK1): 1.19 fold enrichment (6-mer frequency, TF over GST control) | binding signal (GABPA): 1.26 fold enrichment (6-mer frequency, TF over GST control) | binding signal (ERG): 1.21 fold enrichment (6-mer frequency, TF over GST control) | binding signal (ELF1): 1.21 fold enrichment (6-mer frequency, TF over GST control) | binding signal (EHF): 1.17 fold enrichment (6-mer frequency, TF over GST control) | binding signal (SPI1): 1.16 fold enrichment (6-mer frequency, TF over GST control) | binding signal (SPIB): 1.21 fold enrichment (6-mer frequency, TF over GST control) | binding signal (ELK3): 1.15 fold enrichment (6-mer frequency, TF over GST control) | binding signal (FEV): 1.15 fold enrichment (6-mer frequency, TF over GST control) | binding signal (ETV5): 1.1 fold enrichment (6-mer frequency, TF over GST control) | binding signal (HSF1): 1.26 fold enrichment (6-mer frequency, TF over GST control) | binding signal (SPIC): 1.1 fold enrichment (6-mer frequency, TF over GST control) | binding signal (ELF4): 1.17 fold enrichment (6-mer frequency, TF over GST control) | binding signal (ELK4): 1.2 fold enrichment (6-mer frequency, TF over GST control) | binding signal (ETV2): 1.3 fold enrichment (6-mer frequency, TF over GST control) | binding signal (ELF3): 1.21 fold enrichment (6-mer frequency, TF over GST control) | binding signal (CRX): 1.39 fold enrichment (6-mer frequency, TF over GST control) | binding signal (ETV1): 1.16 fold enrichment (6-mer frequency, TF over GST control)
